Records with an inconclusive call do not appear. Calls of active or inactive are those of the source. Rule for the calls: active = hit-call score of the fitted dose curve at least 0.9, where 1 is the maximum; inconclusive = response in the unintended direction; inactive = score below 0.9.
These compounds were tested against human Peroxisome Proliferator-activated Receptor delta (PPARd), PPARD (gene 5467) (UniProt Q03181) (assay: ATG_PPARd_TRANS: Attagene TRANS-FACTORIAL HepG2 Assay for human Peroxisome Proliferator-activated Receptor delta (PPARd) (AID 2283002)).
Experimental: ATG_TRANS is a cell-based, multiplexed-readout assay that uses HepG2, a human liver cell line, with measurements taken at 24 hours after chemical dosing in a 24-well plate.ATG_PPARd_TRANS is one of 30 assay component(s) measured or calculated from the ATG_TRANS assay. It is designed to make measurements of mRNA induction, a form of inducible reporter, as detected with fluorescence intensity signals by Reverse transcription polymerase chain reaction (RT-PCR) and Capillary electrophoresis technology.Data from the assay component ATG_PPARd_TRANS was analyzed into 1 assay endpoint. This assay endpoint, ATG_PPARd_TRANS, was analyzed in the positive analysis fitting direction relative to DMSO as the negative control and baseline of activity. Using a type of inducible reporter, measures of mRNA for gain-of-signal activity can be used to understand the reporter gene at the transcription factor-level as they relate to the gene PPARD. Furthermore, this assay endpoint can be referred to as a primary readout, because this assay has produced multiple assay endpoints where this one serves a reporter gene function. To generalize the intended target to other relatable targets, this assay endpoint is annotated to the nuclear receptor intended target family, where the subfamily is non-steroidal.
Human liver HepG2 cells are transiently transfected with multiple reporter transcription units (MRTUs) in 6-well plates using FuGene 6 reagent (Roche; 3 ml FuGene/1 mg DNA). The MRTU constructs are regulated by a cis-regulating element (promoter). […] A major difference between the CIS and TRANS system is that in CIS activities of endogenous TFs are measured, whereas the TRANS assay evaluates changes in activities of exogenous, chimeric NR-Gal4 proteins. […] At the end of 24 hour incubation, total RNA was isolated using TriZol reagent (Invitrogen). The isolated RNA is then reverse-transcribed using oligo(dT) primer and Mo-MLV reverse transcriptase (Invitrogen) with DNAse I (Ambion) treatment for 30 min. The one-tenth of the produced cDNA was amplified by PCR using Taq DNA polymerase (Invitrogen) and two reporter sequence-specific primers. The PCR products were fluorescently labeled by primer extension with 6-arboxyfluorescein (6-FAM) 5'-labeled reporter sequence-specific primer (2 min at 95 C, 20 s at 68 C and 10 min at 72 C) and these products were digested with 5U of HpaI (New England Biolabs) for 2h at 37 C. The fragments were purified using Qiaquick PCR columns (Qiagen), analyzed on an ABI 3130xL genetic analyzer (Applied Biosystems) with peak positions identified by using a set of X-rhodamine (ROX)-labeled MapMarker1000 molecular weight standards (BioVentures). The raw capillary electrophoresis data was processed using Attagraph software (Attagene).

Sequence of human Peroxisome Proliferator-activated Receptor delta (PPARd), PPARD (gene 5467) (Q03181 whole entry, looked up): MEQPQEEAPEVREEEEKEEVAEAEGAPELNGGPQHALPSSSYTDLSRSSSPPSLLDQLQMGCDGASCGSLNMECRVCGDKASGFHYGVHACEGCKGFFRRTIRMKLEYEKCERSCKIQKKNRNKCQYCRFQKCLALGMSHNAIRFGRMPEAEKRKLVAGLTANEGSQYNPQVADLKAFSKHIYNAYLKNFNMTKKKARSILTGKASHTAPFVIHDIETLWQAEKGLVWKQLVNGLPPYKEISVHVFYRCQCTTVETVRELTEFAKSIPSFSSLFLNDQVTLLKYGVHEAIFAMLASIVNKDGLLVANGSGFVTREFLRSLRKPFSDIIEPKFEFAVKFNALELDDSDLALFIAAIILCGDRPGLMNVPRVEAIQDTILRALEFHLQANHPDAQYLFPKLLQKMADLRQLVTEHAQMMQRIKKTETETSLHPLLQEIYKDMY

| Structure (SMILES) | outcome |
| --- | --- |
| CCCCOC(=O)[C@@H](C)Oc1ccc(Oc2ccc(C#N)cc2F)cc1 | inactive |
| CCC(CC)Nc1c([N+](=O)[O-])cc(C)c(C)c1[N+](=O)[O-] | inactive |
| COP(=O)(OC)OC(Br)C(Cl)(Cl)Br (stereo not given) | inactive |
| CC(COc1ccc(Oc2ccccc2)cc1)Oc1ccccn1 (stereo not given) | inactive |
| Nc1nc(N)nc(NC2CC2)n1 | inactive |
| C[Si](Cn1cncn1)(c1ccc(F)cc1)c1ccc(F)cc1 | inactive |
| FC(F)C(F)(F)OCC(Cn1cncn1)c1ccc(Cl)cc1Cl (stereo not given) | inactive |
| Cc1nn(-c2cc(NS(C)(=O)=O)c(Cl)cc2Cl)c(=O)n1C(F)F | inactive |
| CCOC(=O)CC(SP(=O)(OC)OC)C(=O)OCC (stereo not given) | inactive |
| CCOP(=S)(OCC)SCCSCC | inactive |
| CC(C)[C@H](C(=O)O[C@H](C#N)c1cccc(Oc2ccccc2)c1)c1ccc(Cl)cc1 | inactive |
| CC(C1CC1)C(O)(Cn1cncn1)c1ccc(Cl)cc1 (stereo not given) | inactive |
| CCCCOC(=O)c1ccccc1C(=O)O | inactive |
| CCOP(=S)(Oc1cnc(C(C)(C)C)nc1)OC(C)C (stereo not given) | inactive |
| CC(C)N(C(=O)SCC(Cl)=C(Cl)Cl)C(C)C | inactive |
| CCOC(=O)COc1cc(-c2nn(C)c(OC(F)F)c2Cl)c(F)cc1Cl | inactive |
| CON=C(C(=O)OC)c1ccccc1CON=C(C)c1cccc(C(F)(F)F)c1 | inactive |
| Cc1cc(C2CC2)nc(Nc2ccccc2)n1 | inactive |
| CCOP(=O)(OCC)Oc1cc(C)nc(C(C)C)n1 | inactive |
| CNc1cnn(-c2cccc(C(F)(F)F)c2)c(=O)c1Cl | inactive |

| Structure (SMILES) | outcome |
| --- | --- |
| Nc1c(Cl)cc([N+](=O)[O-])cc1Cl | inactive |
| CNC(=O)Oc1cccc2c1OC(C)(C)O2 | inactive |
| COc1ccc(C(=CC(=O)N2CCOCC2)c2ccc(Cl)cc2)cc1OC | inactive |
| CCOP(=O)(NC(C)C)Oc1ccc(SC)c(C)c1 (stereo not given) | inactive |
| CCOP(=S)(OCC)Oc1ccc2c(C)c(Cl)c(=O)oc2c1 | inactive |
| CCOP(=S)(OCC)Oc1cc(C)nc(C(C)C)n1 | inactive |
| CN(C)NC(=O)CCC(=O)O | inactive |
| CCCCSP(=O)(SCCCC)SCCCC | inactive |
| CCc1cccc(CC)c1N(COC)C(=O)CCl | inactive |
| CCNc1nc(Cl)nc(NC(C)(C)C#N)n1 | inactive |
| CC1(C(=O)Nc2ccc(O)c(Cl)c2Cl)CCCCC1 | inactive |
| CNC(=O)ON=C(SC)C(=O)N(C)C | inactive |
| CCC(=NOC/C=C/Cl)C1=C(O)CC(C2CCOCC2)CC1=O (stereo not given) | inactive |
| CCOP(=S)(OCC)OC(Cl)C(Cl)(Cl)Cl (stereo not given) | inactive |
| O=[N+]([O-])c1cc(C(F)(F)F)c(Cl)c([N+](=O)[O-])c1Nc1ncc(C(F)(F)F)cc1Cl | inactive |
| N#CSCSC#N | inactive |
| C=C(C)[C@H]1Cc2c(ccc3c2O[C@@H]2COc4cc(OC)c(OC)cc4[C@@H]2C3=O)O1 | inactive |
| CNC(=O)ON=C(C)SC | inactive |
| CSC1=N[C@@](C)(c2ccccc2)C(=O)N1Nc1ccccc1 | inactive |
| CCOP(=S)(OCC)Oc1ccc([N+](=O)[O-])cc1 | inactive |
